Inhibition data for 38 compounds are collected here from PubChem BioAssay AID651650 (Sanford-Burnham Center for Chemical Genomics, 2012).

Molecules are shown by their SMILES.

Sequence of Neuropilin-1 (Homo sapiens) (O14786 whole entry, looked up): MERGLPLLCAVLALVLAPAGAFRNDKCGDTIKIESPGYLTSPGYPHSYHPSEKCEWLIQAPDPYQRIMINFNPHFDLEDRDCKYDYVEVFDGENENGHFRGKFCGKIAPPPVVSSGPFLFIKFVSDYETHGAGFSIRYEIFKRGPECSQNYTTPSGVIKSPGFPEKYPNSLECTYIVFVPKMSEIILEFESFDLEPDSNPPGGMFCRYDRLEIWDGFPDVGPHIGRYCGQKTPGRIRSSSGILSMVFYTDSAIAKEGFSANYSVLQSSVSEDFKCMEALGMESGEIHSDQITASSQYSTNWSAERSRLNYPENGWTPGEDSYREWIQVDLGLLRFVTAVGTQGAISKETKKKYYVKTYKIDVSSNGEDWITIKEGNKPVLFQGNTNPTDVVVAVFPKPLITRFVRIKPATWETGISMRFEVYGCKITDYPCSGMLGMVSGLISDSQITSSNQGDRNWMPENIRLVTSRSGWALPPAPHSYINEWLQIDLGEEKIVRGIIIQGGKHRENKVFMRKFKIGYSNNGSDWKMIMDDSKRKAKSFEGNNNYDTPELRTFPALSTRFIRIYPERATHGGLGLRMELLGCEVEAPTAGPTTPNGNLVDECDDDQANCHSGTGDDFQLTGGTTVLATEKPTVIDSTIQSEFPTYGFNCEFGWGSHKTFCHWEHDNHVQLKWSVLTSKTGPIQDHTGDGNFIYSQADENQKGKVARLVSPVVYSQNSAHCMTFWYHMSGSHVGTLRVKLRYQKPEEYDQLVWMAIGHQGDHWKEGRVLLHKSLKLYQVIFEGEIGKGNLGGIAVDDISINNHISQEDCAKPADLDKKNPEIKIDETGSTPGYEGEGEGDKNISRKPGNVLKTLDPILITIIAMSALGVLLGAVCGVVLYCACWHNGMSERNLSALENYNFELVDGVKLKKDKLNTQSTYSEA

The experiment has as its target Neuropilin-1 (Homo sapiens) (UniProt O14786). The experiment in a line: blockers of CendR peptide binding to NRP-1 – biochemical, FP and AlphaScreen panel, dose response (AID 651650). The conditions noted are these: NRP-1 b1b2 / RPARPAR peptide binding, FP or AlphaScreen; run 1, at 100 µM (top of the series). (In general: Alpha assays give light when donor and acceptor beads are brought close together.)
The term inhibition denotes the change of the read-out against control, counted positive when it falls. As to `C[C@@H](NC(=O)c1nc[nH]c1C(=O)NCc1ccccc1)c1ccccc1`, the inhibition came to 23.1%.

As for `CC1CCN(C(=O)CSc2nncn2C)CC1`, the inhibition amounted to 0.359%.

Regarding `CC(=O)Oc1cc2c(c3ccccc13)CCC2=O`, the inhibition came out at 23.4%.

In the case of `COc1cc(C(=O)OCC(=O)Nc2c(F)c(F)c(F)c(F)c2F)cc(OC)c1OC`, the inhibition came out at 17.8%.

In the case of `CC(C)(C)n1nc(-c2ccc(F)cc2)c2c(N)ncnc21`, the inhibition turned out to be 39.3%.

As for `COC(=O)N[C@@H]1C[C@H]2[C@@H]3CC[C@H]4C[C@@H](OC)CC[C@]4(C)[C@H]3CC[C@]12C`, the inhibition turned out to be 57.8%.

For `COc1ccc(-c2cc(C)no2)cc1S(=O)(=O)NCc1cccc(C)c1`, the inhibition is 23.2%.

For the compound `CCOc1ccc(N2C(=O)CC(N3CCN(c4ccc(Cl)cc4)CC3)C2=O)cc1` (stereo not drawn), the inhibition was determined as 86.2%.

Consider `O=C(O/N=C1/CCSc2ccccc21)c1ccccc1`, for which the inhibition turned out to be 17.1%.

For `CCCCCCCN1C(Nc2ccccc2)=NC[C@@H]1Cc1ccccc1`, the inhibition is 24.7%.

Regarding `CCN(CC)C(=O)C1CCCN(C(=O)Nc2ccc3nsnc3c2)C1` (stereo not drawn), the inhibition came out at 21.5%.

With `Cc1nnc(SC(C)C(=O)Nc2ccc(S(=O)(=O)NC3CCCCC3)cc2)s1` (stereo not drawn), the inhibition was 21.8%.

Consider `N/C(CSc1ccc(Cl)cc1)=N\S(=O)(=O)c1ccc(Cl)cc1`, for which the inhibition stood at 37.6%.

With `O=c1ccsn1Cc1ccccc1`, the inhibition came to 11.6%.

On to `O=C(NCc1ccccc1)c1ccc(N2CCC3(CC2)CC(c2ccc(Cl)cc2)=NO3)c([N+](=O)[O-])c1`, for which the inhibition amounted to 69.3%.

With `COc1ccc(CN2C(=O)c3ccccc3C2=O)cc1C(=O)Nc1ccccc1N1CCOCC1`, the inhibition came out at 30%.

In the case of `CCC1Nc2ncnc(N3CCCCC3)c2N(Cc2ccc(C)cc2)C1=O` (stereo not drawn), the inhibition was 18.8%.

Take `O=C(CCc1ccc(Oc2cc([N+](=O)[O-])cc([N+](=O)[O-])c2)cc1)N1CCCCCC1`: the inhibition worked out at 75.6%.

Turning to `CC(C)COC(=O)C1C2C=CC3(CN(C(C)c4ccc(Br)cc4)C(=O)C13)O2` (stereo not drawn), the inhibition worked out at 60.2%.

Turning to `COc1cccc(-c2ccc3c(c2)N(Cc2ccccc2OC)C(=O)C(C)S3)c1` (stereo not drawn), the inhibition was -18.6%.

Consider `NC(=O)C1CCCN(C(=O)c2ccc3nc(Cc4cccc(Cl)c4)oc3c2)C1` (stereo not drawn), for which the inhibition amounted to 101%.

As to `O=C(O)c1ccccc1CSc1ccccn1`, the inhibition came to 101%.

Regarding `O=[N+]([O-])c1ccc(-n2nnnc2CN2CCCCC2)cc1`, the inhibition was 22.7%.

Turning to `NS(=O)(=O)c1cccnc1Nc1cccc(Cl)c1Cl`, the inhibition turned out to be 14.4%.

For the compound `Cc1ccc(C)c(-n2c(SCC(=O)NC(C(=O)O)C(C)C)nnc2-c2cccc(Cl)c2)c1` (stereo not drawn), the inhibition came out at 46.2%.

Take `Cc1cc(NC(=O)CCC(=O)NNC(=O)c2ccc(C(C)(C)C)cc2)no1`: the inhibition was 102%.

For `Cc1ccc(Cl)c(NC(=O)CSc2cccc[n+]2[O-])c1Cl`, the inhibition is -8.97%.

For the compound `O=C(CSC1CN(C(c2ccccc2)c2ccccc2)C1)N/N=C/c1ccccc1`, the inhibition was 53.3%.

Turning to `CC(C)OC(=O)CSc1nnc(-c2ccccn2)n1-c1ccccc1`, the inhibition is -4.4%.

As for `CCc1ccc(C2CC(=O)N(c3cccc(F)c3)C3=C2C(=O)OC3)cc1` (stereo not drawn), the inhibition amounted to 33.7%.

For `NC(=O)CC[C@H](NC(=O)c1ccc(F)cc1)C(=O)N1CCN(Cc2ccc3c(c2)OCO3)CC1`, the inhibition is 28.6%.

On to `CCOC(=O)C1(O)CC(C)=NN1C(=O)c1cccc(Br)c1` (stereo not drawn), for which the inhibition was 35.1%.

As to `Cc1csc(NC(C)c2nc3cc(C(F)(F)F)ccc3n2CCCO)n1` (stereo not drawn), the inhibition worked out at 89.7%.

Consider `CC(=O)c1ccc(OCC(=O)Nc2nnc(C3CC3)s2)cc1`, for which the inhibition is -27.1%.

As for `COc1ccc(CCNC(=O)c2c(O)c3cccc4c3n(c2=O)CC4)cc1OC`, the inhibition stood at 37.4%.

Turning to `CCC1CCCCN1C(=S)Nc1ccc(OC(F)F)cc1` (stereo not drawn), the inhibition amounted to 69.3%.

For the compound `CCOC(=O)N1CCN(C(=O)c2cc3n(n2)C(C(F)(F)F)CC(c2ccc4c(c2)OCO4)N3)CC1` (stereo not drawn), the inhibition amounted to 30.7%.

For the compound `O=C(CCn1c(=O)c2cccn2c2cccnc21)NCc1cccc(Cl)c1`, the inhibition was determined as 5.81%.
